In PubChem BioAssay AID1159580 (chemical genetic matrix, 2015):
“And” between values parts separate entries of the source, which are not always exact repeats. Equal entries are not always repeated. In all, about 5,500 compounds went through this assay and about 2,000 (36%) were called active. Roughly 18% stayed inconclusive and do not appear here. Cut-off read from the data, not from the text of the source: active = normalized growth mostly below about 0.91 (no sharp cut-off); inconclusive = no clear call, values can overlap the other calls; inactive = mostly above about 0.92. The list shows a part of the results.

Assay: chemical genetic growth profiling, strain panel (AID 1159580);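 note: tested at 20 µM; growth read once vehicle control cultures reached saturation at 30 °C; 1 = growth at the plate median or of vehicle wells; lower values mean less growth of the strain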
Settings: growth OD

Measured: normalized growth

CC[N+](CC)(CC)CCOc1cccc(OCC[N+](CC)(CC)CC)c1OCC[N+](CC)(CC)CC
inactive: S. cerevisiae deletion strains, locus YJR066W, strain TOR1, stronger effect = lower value 0.953 | S. cerevisiae deletion strains, locus YKL009W, strain mrt4, stronger effect = lower value 0.99 | S. cerevisiae deletion strains, locus YKL068W, stronger effect = lower value 1 | S. cerevisiae deletion strains, locus YKL085W, strain MDH1 (second series), stronger effect = lower value 1.02 | S. cerevisiae deletion strains, locus YKL085W, strain MDH1, stronger effect = lower value 1.02 | S. cerevisiae deletion strains, locus YKL160W, strain elf1, stronger effect = lower value 1.04 | S. cerevisiae deletion strains, locus YKR001C, strain vps1, stronger effect = lower value 1 | S. cerevisiae deletion strains, locus YKR026C, strain gcn3, stronger effect = lower value 1.01 | S. cerevisiae deletion strains, locus YKR091W, strain srl3, stronger effect = lower value 1.02 | S. cerevisiae deletion strains, locus YLL001W, strain dnm1, stronger effect = lower value 1.04 | S. cerevisiae deletion strains, locus YLL026W, stronger effect = lower value 1.01 | S. cerevisiae deletion strains, locus YLL041C, strain sdh2, stronger effect = lower value 1.01 | S. cerevisiae deletion strains, locus YLR027C, strain aat2, stronger effect = lower value 1.02 | S. cerevisiae deletion strains, locus YLR039C, strain RIC1, stronger effect = lower value 1.11 | S. cerevisiae deletion strains, locus YLR058C, strain SHM2, stronger effect = lower value 1.03 | S. cerevisiae deletion strains, locus YLR102C, strain apc9, stronger effect = lower value 1.01 | S. cerevisiae deletion strains, locus YLR113W, strain HOG1, stronger effect = lower value 0.977 | S. cerevisiae deletion strains, locus YLR221C, strain rsa3, stronger effect = lower value 1.02 | S. cerevisiae deletion strains, locus YLR258W, strain gsy2, stronger effect = lower value 1.01 | S. cerevisiae deletion strains, locus YLR262C, strain YPT6 (second series), stronger effect = lower value 1.05 | S. cerevisiae deletion strains, locus YLR262C, strain YPT6, stronger effect = lower value 1.07 | S. cerevisiae deletion strains, locus YLR268W, strain sec22, stronger effect = lower value 1.01 | S. cerevisiae deletion strains, locus YLR320W, strain mms22, stronger effect = lower value 1.03 | S. cerevisiae deletion strains, locus YLR330W, strain CHS5, stronger effect = lower value 1.01 | S. cerevisiae deletion strains, locus YLR342W, strain FKS1 (second series), stronger effect = lower value 0.996 | S. cerevisiae deletion strains, locus YLR342W, strain FKS1, stronger effect = lower value 1.02 | S. cerevisiae deletion strains, locus YLR357W, strain rsc2, stronger effect = lower value 1 | S. cerevisiae deletion strains, locus YLR370C, strain arc18, stronger effect = lower value 1.01 | S. cerevisiae deletion strains, locus YLR371W, strain rom2, stronger effect = lower value 1.01 | S. cerevisiae deletion strains, locus YLR384C, strain iki3, stronger effect = lower value 1.02 | S. cerevisiae deletion strains, locus YLR418C, strain cdc73, stronger effect = lower value 1.02 | S. cerevisiae deletion strains, locus YML016C, strain PPZ1, stronger effect = lower value 1.01 | S. cerevisiae deletion strains, locus YML032C, strain rad52, stronger effect = lower value 1 | S. cerevisiae deletion strains, locus YML120C, strain ndi1, stronger effect = lower value 1.03 | S. cerevisiae deletion strains, locus YML124C, strain tub3, stronger effect = lower value 1.01 | S. cerevisiae deletion strains, locus YMR058W, strain fet3, stronger effect = lower value 1.01 | S. cerevisiae deletion strains, locus YMR078C, strain ctf18, stronger effect = lower value 1.02 | S. cerevisiae deletion strains, locus YMR125W, strain sto1, stronger effect = lower value 1.01 | S. cerevisiae deletion strains, locus YMR129W, stronger effect = lower value 1.01 | S. cerevisiae deletion strains, locus YMR205C, strain PFK2, stronger effect = lower value 1.03 | S. cerevisiae deletion strains, locus YMR223W, strain ubp8, stronger effect = lower value 1.02 | S. cerevisiae deletion strains, locus YMR231W, strain pep5, stronger effect = lower value 1.01 | S. cerevisiae deletion strains, locus YMR263W, strain SAP30, stronger effect = lower value 0.995 | S. cerevisiae deletion strains, locus YMR307W, strain GAS1, stronger effect = lower value 1.02 | S. cerevisiae deletion strains, locus YNL067W, strain RPL9B, stronger effect = lower value 1.01 | S. cerevisiae deletion strains, locus YNL071W, strain lat1, stronger effect = lower value 1.01 | S. cerevisiae deletion strains, locus YNL128W, strain TEP1, stronger effect = lower value 1.02 | S. cerevisiae deletion strains, locus YNL153C, strain GIM3, stronger effect = lower value 1.01 | S. cerevisiae deletion strains, locus YNL175C, strain NOP13, stronger effect = lower value 0.987 | S. cerevisiae deletion strains, locus YNL183C, strain NPR1, stronger effect = lower value 0.969 | S. cerevisiae deletion strains, locus YNL197C, strain WHI3, stronger effect = lower value 0.987 | S. cerevisiae deletion strains, locus YNL209W, strain ssb2, stronger effect = lower value 1.02 | S. cerevisiae deletion strains, locus YNL224C, strain SQS1, stronger effect = lower value 0.997 | S. cerevisiae deletion strains, locus YNL233W, strain BNI4, stronger effect = lower value 1.02 | S. cerevisiae deletion strains, locus YNL248C, strain rpa49, stronger effect = lower value 1 | S. cerevisiae deletion strains, locus YNL250W, strain rad50, stronger effect = lower value 1.05 | S. cerevisiae deletion strains, locus YNL271C, strain bni1, stronger effect = lower value 1.01 | S. cerevisiae deletion strains, locus YNL298W, strain CLA4, stronger effect = lower value 1.01 | S. cerevisiae deletion strains, locus YNL307C, strain MCK1, stronger effect = lower value 1.02 | S. cerevisiae deletion strains, locus YNL322C, strain KRE1 (second series), stronger effect = lower value 1.02 | S. cerevisiae deletion strains, locus YNL322C, strain KRE1, stronger effect = lower value 1 and 1.01 | S. cerevisiae deletion strains, locus YNR049C, strain mso1, stronger effect = lower value 1.02 | S. cerevisiae deletion strains, locus YNR052C, strain pop2, stronger effect = lower value 1.02 | S. cerevisiae deletion strains, locus YOL006C, strain TOP1, stronger effect = lower value 1.04 | S. cerevisiae deletion strains, locus YOL012C, strain htz1 0.763 | S. cerevisiae deletion strains, locus YOL147C, strain pex11, stronger effect = lower value 1 | S. cerevisiae deletion strains, locus YOR001W, strain rrp6, stronger effect = lower value 1 | S. cerevisiae deletion strains, locus YOR061W, strain CKA2, stronger effect = lower value 1.01 | S. cerevisiae deletion strains, locus YOR069W, strain VPS5, stronger effect = lower value 1.01 | S. cerevisiae deletion strains, locus YOR070C, strain gyp1, stronger effect = lower value 1.02 | S. cerevisiae deletion strains, locus YOR080W, strain dia2, stronger effect = lower value 1.02 | S. cerevisiae deletion strains, locus YOR083W, strain WHI5 (second series), stronger effect = lower value 0.998 | S. cerevisiae deletion strains, locus YOR083W, strain WHI5, stronger effect = lower value 1.04 | S. cerevisiae deletion strains, locus YOR106W, strain vam3, stronger effect = lower value 1.02 | S. cerevisiae deletion strains, locus YOR136W, strain idh2, stronger effect = lower value 1 | S. cerevisiae deletion strains, locus YOR144C, strain elg1, stronger effect = lower value 1.01 | S. cerevisiae deletion strains, locus YOR184W, strain ser1, stronger effect = lower value 1.04 | S. cerevisiae deletion strains, locus YOR231W, strain MKK1, stronger effect = lower value 1 | S. cerevisiae deletion strains, locus YOR265W, strain rbl2, stronger effect = lower value 1.01 | S. cerevisiae deletion strains, locus YOR270C, strain vph1, stronger effect = lower value 1.04 | S. cerevisiae deletion strains, locus YOR290C, strain snf2, stronger effect = lower value 0.958 | S. cerevisiae deletion strains, locus YOR316C, strain cot1, stronger effect = lower value 1.02 | S. cerevisiae deletion strains, locus YPL051W, strain arl3, stronger effect = lower value 1.01 | S. cerevisiae deletion strains, locus YPL055C, strain LGE1, stronger effect = lower value 1.02 | S. cerevisiae deletion strains, locus YPL078C, strain atp4, stronger effect = lower value 1.02 | S. cerevisiae deletion strains, locus YPL106C, strain sse1, stronger effect = lower value 1.02 | S. cerevisiae deletion strains, locus YPL240C, strain hsp82, stronger effect = lower value 1 | S. cerevisiae deletion strains, locus YPL256C, strain CLN2, stronger effect = lower value 1.05 | S. cerevisiae deletion strains, locus YPR119W, strain clb2, stronger effect = lower value 1.02 | S. cerevisiae deletion strains, locus YPR141C, strain kar3, stronger effect = lower value 1.02 | S. cerevisiae deletion strains, locus YPR163C, strain tif3, stronger effect = lower value 1.02 | S. cerevisiae deletion strains, locus YPR167C, strain met16, stronger effect = lower value 1.02 | S. cerevisiae deletion strains, strain wtn01, stronger effect = lower value 0.996 | S. cerevisiae strains, strain wild type, stronger effect = lower value 1.01
